Test results published in the supplement of paper PMC8285479.
Structures can show the parent of a compound that is named as a salt. ± gives the standard deviation of the averaged measurements. The full ranking holds about 1,900 compounds; the median of “normalised cell viability (NPI; 0 = phenylarsine oxide control, 1 = DMSO control)” is about 1, and the lowest 2% start at about 0.039. The sample as a whole holds a higher share of the lowest values than the screen did.

System: NCI-H1944
Test: normalised cell viability (NPI; 0 = phenylarsine oxide control, 1 = DMSO control) (fraction of DMSO control); NCI-H1944 is a non-small cell lung cancer line; higher = more viable cells (less compound toxicity)
Conditions: 6 days
[1] = glucocorticoid arm: hydrocortisone 2.75 uM co-treatment, compound 1 µM
[2] = glucocorticoid arm: hydrocortisone 2.75 uM co-treatment, compound 5 µM
[3] = glucocorticoid arm: hydrocortisone 2.75 uM pre-treated 2 days and continued, compound 1 µM
[4] = glucocorticoid arm: hydrocortisone 2.75 uM pre-treated 2 days and continued, compound 5 µM
[5] = glucocorticoid arm: vehicle, compound 1 µM
[6] = glucocorticoid arm: vehicle, compound 5 µM
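Note: CTB read-out in 384-well plates, triplicate wells, NPI normalised per plate against 1 µM phenylarsine oxide (0) and 0.1% DMSO (1) controls.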

Compound | normalised cell viability [1] | normalised cell viability [2] | normalised cell viability [3] | normalised cell viability [4] | normalised cell viability [5] | normalised cell viability [6]
O=C(NCCCNc1nc(Nc2cccc(NC(=O)N3CCCC3)c2)ncc1I)c1cccs1 | 0.9797 ± 0.0095 | 0.993 ± 0.027 | 0.9587 ± 0.0025 | 1.05 ± 0.017 | 0.71 ± 0.01 | 0.3133 ± 0.0023
c1ccc2c(-c3cnn4cc(-c5ccc(N6CCNCC6)cc5)cnc34)ccnc2c1 | 1.043 ± 0.0058 | 0.832 ± 0.14 | 1.04 ± 0.01 | 1.09 ± 0.021 | 1.01 ± 0.011 | 0.0214 ± 0.0048
Nc1ncnc2c1nc(Br)n2C1OC2COP(=O)(O)O[C@@H]2C1O (stereo not given in full) [8-Bromo-cAMP sodium] | 0.9863 ± 0.004 | 0.901 ± 0.017 | 0.983 ± 0.001 | 0.96 ± 0.016 | 0.9617 ± 0.0067 | 0.9647 ± 0.0093
Cc1nn(-c2ccccc2)c(C)c1C=NN1CCN(Cc2ccccc2)CC1 | 1.01 ± 0.01 | 0.991 ± 0.05 | 1.02 ± 0.011 | 0.9927 ± 0.0078 | 0.9987 ± 0.0023 | 0.996 ± 0.013
CNC(CC(=O)O)C(=O)O [NMDA (N-Methyl-D-aspartic acid)] | 1.006 ± 0.0069 | 1.03 ± 0.037 | 1.01 ± 0.032 | 1.01 ± 0.013 | 1.003 ± 0.0058 | 0.9973 ± 0.0025
FC(F)(F)c1cc(COC2CCCNC2c2ccccc2)cc(C(F)(F)F)c1 [L-733,060 hydrochloride] | 0.9863 ± 0.0067 | 0.843 ± 0.034 | 1 ± 0.014 | 0.993 ± 0.076 | 0.9957 ± 0.0067 | 0.928 ± 0.076
N/C(=N\C(=O)c1nc(Cl)c(N)nc1N)NCc1ccc(Cl)c(Cl)c1 [3',4'-Dichlorobenzamil hydrochloride] | 0.99 ± 0.0089 | 0.0646 ± 0.03 | 0.998 ± 0.013 | 0.862 ± 0.014 | 0.98667 ± 0.00058 | 0.0118 ± 0.0064
N/C(=N\C(=O)c1nc(Cl)c(N)nc1N)NCc1ccccc1 [Benzamil hydrochloride] | 1.023 ± 0.0058 | 1.04 ± 0.01 | 1.03 ± 0.011 | 1.05 ± 0.028 | 0.9897 ± 0.0045 | 1.02 ± 0.016
N=C(N)NC(=O)c1nc(Cl)c(N)nc1N [Amiloride hydrochloride] | 0.9737 ± 0.006 | 0.966 ± 0.023 | 0.991 ± 0.0052 | 0.992 ± 0.025 | 0.9947 ± 0.0084 | 1.003 ± 0.0064
CCCCCCCCCCCCCCCCCC(=O)NCC(COP(=O)([O-])OCC[N+](C)(C)C)OCC (racemic) [rac-2-Ethoxy-3-octadecanamido-1-propylphosphocholine] | 1.017 ± 0.0058 | 1.04 ± 0.011 | 1.01 ± 0.011 | 1.04 ± 0.021 | 0.9997 ± 0.0091 | 1.002 ± 0.0067
CCCCOc1cc(CC2CNC(=O)N2)ccc1OC (stereo not given) | 1.01 ± 0.01 | 1.01 ± 0.021 | 1.01 ± 0.011 | 1.01 ± 0.021 | 1.013 ± 0.0058 | 1.013 ± 0.0058
COC(=O)C[C@](O)(CCCC(C)(C)O)C(=O)O[C@@H]1C(OC)=C[C@]23CCCN2CCc2cc4c(cc2[C@H]13)OCO4 [Omacetaxine mepesuccinate] | 0.00277 ± 0.001 | 1.08 ± 0.026 | 0.0391 ± 0.002 | 1.03 ± 0.021 | 0.00151 ± 0.00092 | 1.017 ± 0.0058
O=c1[nH]c2cc(Cl)c(Cl)cc2[nH]c1=O [6,7-Dichloroquinoxaline-2,3-dione] | 1.01 ± 0.011 | 1.04 ± 0.011 | 1.003 ± 0.0061 | 1.04 ± 0.021 | 0.989 ± 0.007 | 1.002 ± 0.0068
NC(=O)c1cc[n+](CC2=C(C(=O)O)N3C(=O)[C@@H](NC(=O)C(c4ccccc4)S(=O)(=O)[O-])[C@H]3SC2)cc1 (stereo not given in full) [Cefsulodin sodium salt hydrate] | 1.01 | 1.013 ± 0.0058 | 1.02 | 1.01 ± 0.014 | 0.997 ± 0.013 | 0.9997 ± 0.0096
CCc1cnn2c(NCc3ccc[n+]([O-])c3)cc(N3CCCC[C@H]3CCO)nc12 | 0.0547 ± 0.0038 | 0.0409 ± 0.0039 | 0.144 ± 0.004 | 0.153 ± 0.0068 | 0.0139 ± 0.0022 | 0.00878 ± 0.0013
Oc1cc2c(cc1O)C(c1ccccc1)CNCC2 (racemic) | 0.987 ± 0.014 | 0.982 ± 0.013 | 0.982 ± 0.023 | 0.972 ± 0.011 | 0.992 ± 0.0044 | 0.9913 ± 0.0021
OC(CN1CCC(Cc2ccc(F)cc2)CC1)c1ccc(Cl)cc1 (stereo not given) [Eliprodil] | 0.9487 ± 0.0064 | 0.9277 ± 0.0051 | 0.9827 ± 0.0091 | 0.971 ± 0.0076 | 0.9973 ± 0.0046 | 0.9967 ± 0.0058
COc1ccc(C(=O)NCc2cccnc2)cc1C(=O)NCc1cccnc1 [Picotamide] | 0.989 ± 0.017 | 0.992 ± 0.004 | 0.867 ± 0.26 | 1 ± 0.016 | 1.007 ± 0.0058 | 1.003 ± 0.0064
Cc1cc(NC(=O)c2cccc(NC(=O)/C=C/CN(C)C)c2)ccc1Nc1nccc(-c2cccnc2)n1 | 0.989 ± 0.016 | 0.943 ± 0.017 | 1.007 ± 0.0058 | 0.917 ± 0.026 | 0.959 ± 0.011 | 0.702 ± 0.033
Nc1ccccc1NC(=O)c1ccc(CNC(=O)OCc2cccnc2)cc1 [Entinostat] | 0.925 ± 0.019 | 0.0313 ± 0.0074 | 0.962 ± 0.013 | 0.0766 ± 0.011 | 0.348 ± 0.03 | 0.00136 ± 0.00059
Nc1ccccc1NC(=O)c1ccc(CNC(=O)OCc2cccnc2)cc1 [Entinostat (MS-275)] | 1.05 ± 0.015 | 0.184 ± 0.004 | 1.023 ± 0.0058 | 0.302 ± 0.018 | 0.866 ± 0.026 | 0.02 ± 0.0035
Cc1ccc(NC(=O)c2ccc(CN3CCN(C)CC3)cc2)cc1Nc1nccc(-c2cccnc2)n1 | 1.043 ± 0.0058 | 1.1 ± 0.032 | 1.04 ± 0.011 | 1.05 ± 0.01 | 0.9957 ± 0.004 | 1 ± 0.014
Cc1ccc(NC(=O)c2ccc(CN3CCN(C)CC3)cc2)cc1Nc1nccc(-c2cccnc2)n1 [Imatinib (Gleevec)] | 1.05 ± 0.017 | 1.14 ± 0.015 | 1.037 ± 0.0058 | 1.1 ± 0.01 | 1.01 ± 0.015 | 1.033 ± 0.0058
Nc1ccccc1NC(=O)c1ccc(CNc2nccc(-c3cccnc3)n2)cc1 [Mocetinostat (MGCD0103)] | 1.033 ± 0.0058 | 0.00494 ± 0.0024 | 1.02 ± 0.02 | 0.0153 ± 0.0051 | 0.585 ± 0.02 | 0.00194 ± 0.00024
Cc1ccc(NC(=O)c2ccc(CN3CCN(C)CC3)cc2)cc1Nc1nccc(-c2cccnc2)n1 [Imatinib Mesylate] | 1.05 ± 0.015 | 1.14 ± 0.021 | 1.05 ± 0.015 | 1.1 ± 0.032 | 1.01 ± 0.01 | 1.03 ± 0.011
